An excerpt weighted towards active compounds, which were near 3.1% of everything screened.
HSF1 inhib – HSF1 inhibition. NIH3T3-HGL HSE-luciferase, MG132-induced, luminescence 8 h; stronger effect = lower value. actives 0.77% (n = 300,000). AID 2098. activity change, negative = inhibition, % at 7.5 µM (by protocol);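 active means more than half of replicate wells show activity change below -50%, luminescence cut by over half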;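 further: luciferase reports HSF-1 transcriptional activity via heat shock element; 0% = median of DMSO wells and -100% = zero luminescence signal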
HSP90 refold inh – HSP90 refolding inhibition in rabbit reticulocyte lysate | luciferase refolding luminescence, 3 h | AID 1789 | actives 0.91% (n = 290,000) | inhibition, % at 5.6 µM;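 active means inhibition above the screen-wide mean plus 3 SD, computed separately per campaign, cut at about 16% in these data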;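 further: 0% = DMSO wells and 100% = 60 µM geldanamycin wells; inhibitors lower the luminescence because luciferase stays unfolded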
HIF act – HIF pathway transcriptional activation. U2OS HRE-luciferase reporter, luminescence; normalized: DMSO 0%, desferrioxamine 100%. activation, % at 7.5 µM (by protocol). actives 0.32% (n = 300,000);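 active means mean activation of at least 10% of the iron chelator positive control signal, with at least half of replicates also reaching 10%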
HSF1 activator – increases HSF-1 driven luciferase reporter signal | activation, % at 9 µM | NIH3T3-HGL HSF-1 luciferase reporter, MG132, 8 h; 100% = twice DMSO control signal | actives 1.7% (n = 300,000);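 active means mean replicate activation of at least 50% with a set share of replicates each reaching 50%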;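 further: 0% = median of the neutral control wells and 100% = twice that signal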
ARNT-TACC3 inh – disruptors of human ARNT/TACC3 interaction; Q9Y6A5; AlphaScreen His-ARNT PAS-B/GST-TACC3 binding, luminescence; TACC3 fragment carries E629A point mutation; inhibition, % at 9.99 µM; actives 0.66% (n = 390,000); AID 623870;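 active means mean inhibition of replicates at least 50% and at least half of replicates each reaching 50%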;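 further: 0% = complete ARNT plus TACC3 wells and 100% = ARNT alone without TACC3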
The depositor's hits bear a star; · = not tested or not shown.

SMILES	HSF1 inhib	HSP90 refold inh	HIF act	HSF1 activator	ARNT-TACC3 inh
O=C(C[C@H]1CC[C@@H]2[C@H](COC[C@H](O)CN2Cc2nccs2)O1)NCc1ccc(F)cc1	·	·	·	·	-3
O=C(NCC1CCCO1)c1sc2ccccc2c1Cl (configuration not stated)	13	4	1	34	-7
COc1ccc(NC(=O)Nc2ccc3c(c2)C(=O)N([C@H](C)CO)C[C@H](C)[C@H](CN(C)Cc2ccccc2)OCCCC[C@@H](C)O3)cc1	·	·	·	·	-5
CC(C)C[C@@H](CC#N)N1CCN(Cc2ccccc2)CCC1=O	-61*	-4	1	-69	-1
CN1C(=O)C(C)(C)c2cc(S(=O)(=O)N3CCC(C(=O)NCc4ccc(F)cc4)CC3)ccc21	-1	3	0	3	-5
CCCS/C(N)=N/N=C/c1cc(C)ccc1O	32	0	6	60*	-3
CCCC(=O)NC(c1ccccc1Cl)c1c(O)ccc2ccccc12 (configuration not stated)	17	3	0	30	-6
CCCCCCn1cnc2c(oc3nc4c(cc32)CCCC4)c1=O	15	-3	0	34	10
COc1ccc(CC(NC(C)=O)C(=O)NC2CCN(C(=O)c3cccc(Cl)c3)CC2)cc1OC (configuration not stated)	-3	-1	127*	6	-17
C[C@@H]1CCCCO[C@H](CN(C)C(=O)Nc2ccc(F)cc2)[C@H](C)CN([C@H](C)CO)C(=O)c2cc(NS(=O)(=O)c3ccccc3)ccc2O1	·	·	·	·	5
CCC(C(=O)OCC(=O)Nc1cc(Cl)ccc1Cl)c1ccccc1 (configuration not stated)	-66*	0	0	-74	-2
CCOC(=O)c1c(NC(=S)N2CCCCC2)sc2c1CCN(C(=O)OCC)C2	86	1	-1	121*	·
O=C(Nc1ccc2c(c1)OCO2)N[C@H]1CC[C@@H](CC(=O)N2CCN(c3ccccc3)CC2)O[C@@H]1CO	·	·	·	·	-2
O=C(C[C@@H]1C=C[C@@H](NC(=O)c2ccccc2)[C@H](CO)O1)NCc1ccncn1	·	·	·	·	-8
COc1ccc2c(c1)CCc1c(C(=O)N(C)c3ccccc3)noc1-2	37	2	3	69*	4
CCCNC(=O)[C@@H]1[C@@H](CO)[C@@H]2Cn3c(ccc(C4=CCCC4)c3=O)[C@@H]2N1CCC	·	·	·	·	4
O=C(NCCS(=O)(=O)N1CCN(c2ccccc2F)CC1)C1CC(=O)N(c2ccc(F)cc2)C1 (configuration not stated)	2	-3	456*	2	-10
CCCCN(C(=O)COC(=O)COc1c(C)cc(C)cc1C)c1c(N)n(CCC)c(=O)[nH]c1=O	-69*	·	-1	-75	-4
Clc1ccc2c(N/N=C/c3ccccc3Br)ccnc2c1	27	3	·	66*	-9
CCCC(=O)NC(c1ccc(Cl)cc1)c1ccc2cccnc2c1O (configuration not stated)	-42	11	92*	-47	20
COc1cccc(C2c3c(oc4ccccc4c3=O)C(=O)N2Cc2ccco2)c1 (configuration not stated)	22	·	2	59*	47*
CCC1CCC(NC(=O)Nc2cccc(OC)c2)CC1 (configuration not stated)	25	2	2	62*	·
COc1ccc(CNC(=O)C[C@H]2CC[C@H](NC(=O)c3ccc4c(c3)OCO4)[C@H](CO)O2)cc1	·	·	·	·	-10
CCC(C)NC(=O)c1ccc2nc(-c3ccc(OC)c(OC)c3)c(-c3ccc(OC)c(OC)c3)nc2c1 (configuration not stated)	2	-7	1	-7	-25
O=C(C1CCCN(S(=O)(=O)Cc2ccccc2)C1)N1CCc2ccccc21 (configuration not stated)	-58*	1	0	-69	1
SMILES	HSF1 inhib	HSP90 refold inh	HIF act	HSF1 activator	ARNT-TACC3 inh
C[C@H]1CN([C@@H](C)CO)C(=O)c2cc(C#CCN(C)C)cnc2O[C@H]1CN(C)C(=O)c1ccc2c(c1)OCO2	·	·	·	·	-5
CC(C)NC(=O)Nc1ccc2c(c1)C(=O)N([C@@H](C)CO)C[C@H](C)[C@H](CN(C)S(C)(=O)=O)O2	·	·	·	·	1
CC1CC(=O)N(CC(=O)NCc2ccco2)c2ccccc2S1 (configuration not stated)	31	10	0	61*	-1
O=C(NC1CCCCC1)N[C@H]1C=C[C@@H](CC(=O)N2CCOCC2)O[C@H]1CO	·	·	·	·	2
O=C1OC2(c3ccccc31)c1ccccc1-c1ccccc12	·	·	·	·	-2
CCOc1ccc(/C=C2\SC(=S)N(CCC(=O)O)C2=O)cc1	-60*	7	-2	-62	16
O=C(NN/C(=N/S(=O)(=O)c1ccc(Cl)cc1)c1ccccc1)c1ccc(O)cc1	33	3	3	60*	-4
O=C(Nc1cccc(Cl)c1)N1CCc2ccccc2C1	12	-3	3	40	1
Cc1ccc(S(=O)(=O)Nc2ccc3c(c2)C(=O)N([C@H](C)CO)C[C@H](C)[C@H](CN(C)S(=O)(=O)c2ccc(C)cc2)O3)cc1	·	·	·	·	-13
CCc1ccc(N(CC(=O)NCc2ccco2)C(=O)CCC(=O)Nc2ccccn2)cc1	-1	-2	0	1	-14
Cc1nc2c(nc1C)C(=O)c1ccccc1C2=O	·	·	·	·	6
C=CCc1cccc(/C=C/c2cc(=O)c3ccccc3[nH]2)c1O	25	-1	1	55*	9
CCC(=O)Nc1ccc(SC#N)cc1C	-5	0	0	-10	-6
CN(C)/C=C/C(=O)c1cccc(Oc2ncccn2)c1	49	-2	1	72*	-3
Cc1ccc(OCC(=O)Nc2ccc3c(c2)C(=O)N(CCC(=O)O)C3=O)cc1	1	-3	0	-1	-1
O=C(c1cn(-c2ccccc2)nc1-c1ccc(F)cc1)N1CCOCC1	-4	3	0	-2	-4
CCCCNc1nc(N)nc(-c2cc(Cl)ccc2O)n1	13	-2	13*	5	-4
CC1OC(Nc2ccc(N=Nc3ccccc3)cc2)C(O)C(O)C1O (configuration not stated)	3	-2	1	22	·
CN(C)c1ccc(N=Cc2nc(-c3ccccc3)oc2O)cc1	19	-2	3	37	0
Cn1c(CO)cnc1SCC(=O)c1ccc(Cl)cc1	48	4	0	80*	-6
Cc1cccc(NC(=O)C2CCN(S(=O)(=O)c3ccc4c(c3)NC(=O)CO4)CC2)c1C	24	0	0	73*	-20
O=C(O)CCNS(=O)(=O)c1ccccc1Br	4	-6	0	19	1
CCOC(=O)C1=NN(C(=O)c2ccc(OC)cc2)C(O)(c2ccc(Cl)cc2)C1 (configuration not stated)	53	2	0	80*	-2
O=C(Nc1ccc2c(c1)[C@@H]1C[C@@H](CC(=O)N3CCc4ccccc4C3)O[C@H](CO)[C@@H]1O2)c1ccc2c(c1)OCO2	·	·	·	·	14
CCCNC(=O)N1C[C@H]2[C@@H](c3ccccc31)[C@@H](CO)N2CC1CCCCC1	·	·	·	·	9

From PubChem
